From PubChem BioAssay (NCATS) come the findings set out here.

The nature of test [1]: qHTS of pediatric cancer cell lines to identify multiple opportunities for drug repurposing: Primary screen for RD cells (AID 1347104). Further: nearly all actives have a fitted effect of over 55% in size. Further: potency means the concentration at half of the fitted maximal effect. The method, boiled down: (§1)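 Primary screen of approved and investigational compounds on cells in growth media at 37 degrees C, 5% CO2. MIPE set at 11-point and NPC set at 8-point dilutions; viability scored by ATP-based luminescence at 48 hours.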
On the technique in general: qHTS replaces the single test concentration by a dilution series.

Test [2] is described as follows: qHTS of pediatric cancer cell lines to identify multiple opportunities for drug repurposing: Primary screen for MG 63 (6-TG R) cells (AID 1347105). Further: nearly all actives have a fitted effect of over 50% in size. Further: potency means the concentration at half of the fitted maximal effect. The method, boiled down: as §1
Test [3] is described as follows: qHTS of pediatric cancer cell lines to identify multiple opportunities for drug repurposing: Primary screen for control Hh wild type fibroblast cells (AID 1347106). Further: nearly all actives have a fitted effect of over 55% in size. Further: potency means the concentration at half of the fitted maximal effect. The essentials: (§2)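 Viability after 48 h compound treatment at 37C, 500-1,000 cells/well, read as ATP luminescence with CellTiter-Glo. Primary screens used 11-point (MIPE, 0.78 nM-46 µM) or 8-point (NPC, 0.59 nM-46 µM) final concentrations; follow-up screens used 11-point dilutions.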

Test [4] is described as follows: qHTS of pediatric cancer cell lines to identify multiple opportunities for drug repurposing: Primary screen for Rh30 cells (AID 1347107). Further: series mostly up to about 46 µM; nearly all actives have a fitted effect of over 75% in size. The essentials:
as §2

Test [5] can be described thus: qHTS of pediatric cancer cell lines to identify multiple opportunities for drug repurposing: Primary screen for Rh41 cells (AID 1347108).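 Further: series mostly up to about 46 µM; luminescence drop marks cytotoxic hits; nearly all actives have a fitted effect of over 70% in size.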 The essentials: as §1

Inconclusive results are not listed. Activity calls are given as the source filed them. The call rests on the fitted dose curve; in most records, active means well fitted curve in the direction sought with a large enough effect; inconclusive means small, poorly fitted or top-dose-only effect, or another doubt; inactive means no such curve, though single readings can be large; an effect the other way counts as inactive or inconclusive.

As for `CCOP(=O)(OCC)C(C)NC(=O)N(CCCl)N=O` (stereo not given), the Potency result in test [1], in test [2], in test [3], in test [4] and in test [5] was “inactive” throughout.
In the case of `CC(C)(O)C(=O)Nc1ccc([N+](=O)[O-])c(C(F)(F)F)c1`, the Potency in test [1] was 29.6 µM (active).
In the case of `O=C(O)CNC(=O)c1c(O)c2ccccc2n(Cc2ccccc2)c1=O`, the Potency result in test [1], in test [2], in test [3], in test [4] and in test [5] was “inactive” throughout.
On to `COc1cccc2c1[C@]13CCN(CC4CC4)[C@H](C2)[C@]1(OC)CCC(=O)C3`, for which the Potency entry in test [1], in test [2], in test [3], in test [4] and in test [5] was “inactive” each time.
In the case of `Oc1ccc2c3c1O[C@H]1c4[nH]c5c(c4C[C@@]4(O)[C@@H](C2)N(CC2CC2)CC[C@]314)C[C@@]1(O)[C@H]2Cc3ccc(O)c4c3[C@@]1(CCN2CC1CC1)[C@H]5O4`, the Potency result in test [1], in test [2], in test [3], in test [4] and in test [5] was “inactive” each time.
Consider `C=C[C@@H]1CN2CCC1C[C@H]2[C@H](O)c1ccnc2ccccc12` (stereo not given in full), for which the Potency in test [1] was 37.2 µM (active). Also, the Potency result in test [2] and in test [3] was “inactive” each time.
For the compound `O=[N+]([O-])c1ncc[nH]1`, the Potency entry in test [1], in test [2], in test [3], in test [4] and in test [5] was “inactive” throughout.
Take `Nc1ccc(Cl)cc1`: the Potency entry in test [1], in test [2], in test [3], in test [4] and in test [5] was “inactive” in each case.
With `CC(O)=C(C#N)C(=O)Nc1cc(Br)ccc1Br`, the Potency result in test [1], in test [2], in test [3] and in test [4] was “inactive” in each case.
Turning to `CCOP(=O)(NC(C)C)Oc1ccc(SC)c(C)c1` (stereo not given), the Potency result in test [1], in test [2], in test [3], in test [4] and in test [5] was “inactive” throughout.
Consider `O=C(O)c1cc(Oc2ccc(C(F)(F)F)cc2Cl)ccc1[N+](=O)[O-]`, for which the Potency result in test [1], in test [2], in test [3], in test [4] and in test [5] was “inactive” in each case.
Consider `C1=C2CCCN[C@H]2[C@@H]2C[C@H]1[C@@H]1CCCCN1C2`, for which the Potency result in test [1], in test [2], in test [3], in test [4] and in test [5] was “inactive” in each case.
For the compound `CC(=O)N(C)c1cccc(-c2ccnc3c(C(=O)c4cccs4)cnn23)c1`, the Potency entry in test [1], in test [2], in test [3], in test [4] and in test [5] was “inactive” in each case.
For `C=C[C@@H]1CN2CCC1C[C@@H]2[C@@H](O)c1ccnc2ccccc12` (stereo not given in full), the Potency in test [1] was 29.6 µM (active). The Potency entry in test [2] and in test [3] was “inactive” throughout.
Take `C[C@H]([C@H](O)CCC(C)(C)O)[C@H]1CC[C@@]2(O)C3=CC(=O)[C@@H]4C[C@@H](O)[C@@H](O)C[C@]4(C)[C@@H]3CC[C@]12C`: the Potency result in test [1], in test [2], in test [3], in test [4] and in test [5] was “inactive” throughout.
Consider `O=C(O)COc1ccccc1`, for which the Potency result in test [1], in test [2], in test [3], in test [4] and in test [5] was “inactive” in each case.
Regarding `Nc1ccc(Cl)cc1N`, the Potency result in test [1], in test [2], in test [3], in test [4] and in test [5] was “inactive” in each case.
Take `Cc1nc(-c2ccc(-c3ccc(C(=O)N4CCc5cc6c(cc54)C4(CCN(C)CC4)CO6)cc3)c(C)c2)no1`: the Potency entry in test [1], in test [2], in test [3], in test [4] and in test [5] was “inactive” each time.
Turning to `CN[C@@H]1Cc2cccc3[nH]c(=O)n(c23)C1`, the Potency result in test [1], in test [2], in test [3] and in test [4] was “inactive” each time.
Consider `Clc1ccccc1C(c1ccccc1)(c1ccccc1)n1cccn1`, for which the Potency entry in test [1], in test [2], in test [3], in test [4] and in test [5] was “inactive” in each case.
As to `O=C(Oc1ccc([N+](=O)[O-])cc1)N1CCN(Cc2cccc(Oc3ccccc3)c2)CC1`, the Potency was 18.7 µM (active) in test [1], 14.8 µM (active) in test [2] and 3.32 µM (active) in test [3]. The Potency entry in test [4] and in test [5] was “inactive” in each case.
`Oc1ccc2c3c1O[C@H]1[C@@H](O)C=C[C@H]4[C@@H](C2)NCC[C@@]341`: the Potency entry in test [1], in test [2], in test [3], in test [4] and in test [5] was “inactive” each time.
As to `CC(C)N(CCNC(=O)CN1CCCC1=O)C(C)C`, the Potency result in test [1], in test [2], in test [3], in test [4] and in test [5] was “inactive” in each case.
`Fc1cc(Br)ccc1CBr`: the Potency entry in test [1], in test [2], in test [3], in test [4] and in test [5] was “inactive” each time.
Consider `CCCCCCCCCC(CC)c1ccc(S(=O)(=O)O)cc1` (stereo not given), for which the Potency entry in test [1], in test [2], in test [3], in test [4] and in test [5] was “inactive” throughout.
`C[C@@H]1[C@H](O)[C@@H](C)C=CC=CCCC=CC=CC=CC=C[C@H](O[C@H]2O[C@@H](C)[C@H](O)[C@@H](N)[C@@H]2O)CC2O[C@](O)(C[C@@H](O)[C@H](O)CC[C@@H](O)C[C@@H](O)C[C@@H](O)CC(=O)O[C@H]1C)C[C@H](O)[C@H]2C(=O)O`: the Potency entry in test [1], in test [2], in test [3], in test [4] and in test [5] was “inactive” each time.
On to `CN(C)[C@@H]1C(=O)C(C(N)=O)=C(O)[C@@]2(O)C(=O)C3=C(O)c4c(O)cccc4[C@@](C)(O)[C@H]3[C@H](O)[C@@H]12`, for which the Potency entry in test [1], in test [2], in test [3], in test [4] and in test [5] was “inactive” each time.
Take `C#C[C@]1(O)C=C[C@@H]2[C@@H]3CCC4=CC(=O)CC[C@@H]4[C@H]3CC[C@@]21CC`: the Potency entry in test [1], in test [2], in test [3], in test [4] and in test [5] was “inactive” in each case.
